Laboratory results from ChEMBL document CHEMBL4513146, “CO-ADD screening of Karazin Kharkiv National University (Ukraine) compounds”.
Results with a measured potency or affinity are listed apart.

What follows are compounds tested on Klebsiella pneumoniae. Details: Concentration 32 ug.mL-1;; ASSAY_TEST Inhibition of Bacterial Growth; detection method Absorption (OD600); MEDIA CAMHB; plate type 384well; NBS; CORNING #3640; time 18 hr.

Q: For CCc1nnc2c(S(=O)(=O)N(Cc3cccc(F)c3)c3ccc(C)c(C)c3)cccn12, which Inhibition is on record?
A: Its Inhibition is 12.58%.

Q: Which Inhibition does the source give for Cc1ccc(-c2cc3c4nnc(CCC(=O)N5CCN(c6ccccn6)CC5)n4ccn3n2)cc1C here?
A: The Inhibition was 7.34%.

Q: With CCCCn1c(=O)c2sccc2n2c(=O)n(CC(=O)c3ccc(OC)c(OC)c3)nc12 as the compound, how does the Inhibition read?
A: Its Inhibition is 19.59%.

Q: For Cc1cc(C)cc(NC(=O)CSc2nnc3c(=O)n(-c4ccc(Br)cc4)ccn23)c1, which Inhibition is on record?
A: Its Inhibition is 11.44%.

Q: Which Inhibition does the source give for Cc1nc(-c2ccccn2)cc2nn(CC(=O)Nc3ccccc3C(F)(F)F)c(=O)n12 here?
A: The Inhibition was 3.31%.

Q: For N#Cc1cccc(NC(=O)Cn2nc3c4cc(-c5ccc(Cl)cc5)nn4ccn3c2=O)c1, which Inhibition is on record?
A: Its Inhibition is 3.5%.

Q: With CC(C)c1nnc2c(=O)n(CC(=O)Nc3ccc(F)cc3F)c3ccccc3n12 as the compound, how does the Inhibition read?
A: Its Inhibition is 15.02%.

Q: With COc1ccccc1-n1ccn2c(SCc3ccccc3Cl)nnc2c1=O as the compound, how does the Inhibition read?
A: Its Inhibition is 10.5%.

Q: COc1ccccc1Cn1c(=O)c2sccc2n2c(=O)n(Cc3ccccc3)nc12 was tested. Which Inhibition did it give?
A: Its Inhibition is 5.78%.

Q: For COc1cccc(-n2ccn3c(SCC(=O)Nc4ccc(Cl)cc4)nnc3c2=O)c1, which Inhibition is on record?
A: Its Inhibition is 5.48%.

Q: Which Inhibition does the source give for COc1ccc(CN(c2ccc(OC)cc2)S(=O)(=O)c2ccc3nnc(C)n3c2)cc1 here?
A: Its Inhibition is 9.27%.

Q: How did the Inhibition turn out when Cc1ccc(-c2ccc3nn(CC(=O)N4CCN(c5ccccc5F)CC4)c(=O)n3n2)cc1C was run?
A: The Inhibition was 9.79%.

Q: Which Inhibition does the source give for COc1ccc(C(C)NC(=O)CCc2nnc3ccc(-c4ccc(C)cc4)nn23)cc1OC (stereo not drawn) here?
A: Its Inhibition is 15.87%.

Q: Which Inhibition does the source give for Cc1ccc(Oc2nccn3c(=O)n(CC(=O)NCCC4=CCCCC4)nc23)cc1 here?
A: Its Inhibition is 12.14%.

Q: How did the Inhibition turn out when Cc1ccc(NC(=O)Cn2nc3c(Oc4ccccc4)nccn3c2=O)c(Cl)c1 was run?
A: The Inhibition was -7.35%.

Q: How did the Inhibition turn out when COc1cccc(-n2ccn3c(SCC(=O)c4ccc(C)cc4)nnc3c2=O)c1 was run?
A: The Inhibition was 10.94%.

Q: With CC(C)c1nnc2c(SCC(=O)Nc3ccc4c(c3)OCO4)nc3ccccc3n12 as the compound, how does the Inhibition read?
A: The Inhibition was 4.73%.

Q: CC(C)NC(=O)CSc1nnc2c(=O)n(Cc3ccc(F)cc3)ccn12 was tested. Which Inhibition did it give?
A: The Inhibition was 4.17%.

Q: How did the Inhibition turn out when CCOc1ccc(NC(=O)Cn2nc3ccc(SCc4ccc(Cl)cc4)nn3c2=O)cc1 was run?
A: The Inhibition was 7.43%.

Q: With COc1ccccc1NC(=O)Cn1nc2c(Sc3ccccc3)nccn2c1=O as the compound, how does the Inhibition read?
A: The Inhibition was -2.04%.

Q: Cc1ccc(NC(=O)Cn2nc3ccc(SC(C)C)nn3c2=O)c(C)c1 was tested. Which Inhibition did it give?
A: The Inhibition was 11.09%.

Q: Which Inhibition does the source give for CC(C)CCn1c(=O)c2ccc(C(=O)NC3CCCCC3)cc2n2c(=O)n(CC#N)nc12 here?
A: The Inhibition was 4.36%.

Q: With COc1ccccc1CNC(=O)CSc1nnc2c3cc(-c4ccc(C)cc4)nn3ccn12 as the compound, how does the Inhibition read?
A: The Inhibition was -1.35%.

Q: With CCN(C(=O)Cn1nc2nc(Nc3ccc(F)cc3)ccn2c1=O)c1ccccc1 as the compound, how does the Inhibition read?
A: Its Inhibition is 8.48%.

Q: COc1cc(NC(=O)Cn2nc3ccc(-c4ccc(C)c(C)c4)nn3c2=O)cc(OC)c1 was tested. Which Inhibition did it give?
A: Its Inhibition is 2.14%.

Q: CCOc1ccc(NC(=O)Cn2nc3c(N4CCCC4)nccn3c2=O)cc1 was tested. Which Inhibition did it give?
A: The Inhibition was 9.68%.

Q: With COc1ccc(NC(=O)Cn2nc3ccc(SC(C)(C)C)nn3c2=O)cc1Cl as the compound, how does the Inhibition read?
A: Its Inhibition is 12.99%.

Q: Cc1nnc2c(=O)n(CC(=O)Nc3cccc(F)c3)c3ccccc3n12 was tested. Which Inhibition did it give?
A: The Inhibition was 11.8%.

Q: How did the Inhibition turn out when N#CCn1nc2n(Cc3ccc(F)cc3)c(=O)c3ccccc3n2c1=O was run?
A: Its Inhibition is 3.36%.

Q: How did the Inhibition turn out when O=C(CSc1nnc2c3cc(-c4ccc(F)cc4)nn3ccn12)NCCc1ccccc1 was run?
A: Its Inhibition is 7.72%.

Q: How did the Inhibition turn out when COc1ccc(C)cc1NC(=O)Cn1nc2c(N3CCSCC3)nc3ccccc3n2c1=O was run?
A: Its Inhibition is 14.66%.

Q: Which Inhibition does the source give for COC(=O)c1ccc(Cn2nc3ccc(S(=O)(=O)N4CCCCCC4)cn3c2=O)o1 here?
A: The Inhibition was 1.98%.

Q: For O=S(=O)(c1ccc2nncn2c1)N(Cc1ccc(F)cc1)c1ccc(F)c(F)c1, which Inhibition is on record?
A: The Inhibition was 5.64%.

Q: For Cc1ccc2c(c1)N(C(=O)Cn1nc3ccc(SC(C)(C)C)nn3c1=O)CCO2, which Inhibition is on record?
A: The Inhibition was 14.93%.

Q: Cc1cc2nn(CC(=O)Nc3cc(F)ccc3F)c(=O)n2c(Nc2ccc(F)c(C)c2)n1 was tested. Which Inhibition did it give?
A: The Inhibition was 12.97%.

Q: Which Inhibition does the source give for CCOC(=O)c1ccc(NC(=O)Cn2nc3ccc(S(=O)(=O)C(C)(C)C)nn3c2=O)cc1 here?
A: The Inhibition was 4.44%.

Q: CCc1ccc(N(Cc2ccc(F)cc2)S(=O)(=O)c2cccn3c(CC)nnc23)cc1 was tested. Which Inhibition did it give?
A: Its Inhibition is 6.32%.

Q: With CCCCOc1ccc(-c2cc3c4nnc(SCC(=O)Nc5ccccc5Cl)n4ccn3n2)cc1 as the compound, how does the Inhibition read?
A: The Inhibition was 5.58%.

Q: Which Inhibition does the source give for COC(=O)c1sccc1NC(=O)Cn1nc2c(Oc3ccccc3)nc3ccccc3n2c1=O here?
A: The Inhibition was 10.72%.

What follows are compounds tested on Candida albicans. Details: Concentration 32 ug.mL-1; ASSAY_TEST Inhibition of Fungal Growth; detection method Absorption (OD530).

Q: CCc1nnc2c(S(=O)(=O)N(Cc3cccc(F)c3)c3ccc(C)c(C)c3)cccn12 was tested. Which Inhibition did it give?
A: The Inhibition was 3.78%.

Q: Which Inhibition does the source give for Cc1ccc(-c2cc3c4nnc(CCC(=O)N5CCN(c6ccccn6)CC5)n4ccn3n2)cc1C here?
A: Its Inhibition is 0.49%.

Q: Which Inhibition does the source give for CCCCn1c(=O)c2sccc2n2c(=O)n(CC(=O)c3ccc(OC)c(OC)c3)nc12 here?
A: The Inhibition was -0.04%.

Q: How did the Inhibition turn out when Cc1cc(C)cc(NC(=O)CSc2nnc3c(=O)n(-c4ccc(Br)cc4)ccn23)c1 was run?
A: The Inhibition was 6.21%.

Q: For Cc1nc(-c2ccccn2)cc2nn(CC(=O)Nc3ccccc3C(F)(F)F)c(=O)n12, which Inhibition is on record?
A: Its Inhibition is 0.65%.

Q: Which Inhibition does the source give for N#Cc1cccc(NC(=O)Cn2nc3c4cc(-c5ccc(Cl)cc5)nn4ccn3c2=O)c1 here?
A: The Inhibition was 20.48%.

Q: For CC(C)c1nnc2c(=O)n(CC(=O)Nc3ccc(F)cc3F)c3ccccc3n12, which Inhibition is on record?
A: Its Inhibition is 0.81%.

Q: How did the Inhibition turn out when COc1ccccc1-n1ccn2c(SCc3ccccc3Cl)nnc2c1=O was run?
A: Its Inhibition is 2.3%.

Q: COc1ccccc1Cn1c(=O)c2sccc2n2c(=O)n(Cc3ccccc3)nc12 was tested. Which Inhibition did it give?
A: Its Inhibition is -0.06%.

Q: How did the Inhibition turn out when COc1cccc(-n2ccn3c(SCC(=O)Nc4ccc(Cl)cc4)nnc3c2=O)c1 was run?
A: Its Inhibition is 2.88%.

Q: Which Inhibition does the source give for COc1ccc(CN(c2ccc(OC)cc2)S(=O)(=O)c2ccc3nnc(C)n3c2)cc1 here?
A: The Inhibition was 0.4%.

Q: How did the Inhibition turn out when Cc1ccc(-c2ccc3nn(CC(=O)N4CCN(c5ccccc5F)CC4)c(=O)n3n2)cc1C was run?
A: Its Inhibition is 0.84%.

Q: How did the Inhibition turn out when COc1ccc(C(C)NC(=O)CCc2nnc3ccc(-c4ccc(C)cc4)nn23)cc1OC (stereo not drawn) was run?
A: The Inhibition was 8.51%.

Q: Cc1ccc(Oc2nccn3c(=O)n(CC(=O)NCCC4=CCCCC4)nc23)cc1 was tested. Which Inhibition did it give?
A: Its Inhibition is 4.38%.

Q: With Cc1ccc(NC(=O)Cn2nc3c(Oc4ccccc4)nccn3c2=O)c(Cl)c1 as the compound, how does the Inhibition read?
A: Its Inhibition is -1.78%.

Q: With COc1cccc(-n2ccn3c(SCC(=O)c4ccc(C)cc4)nnc3c2=O)c1 as the compound, how does the Inhibition read?
A: The Inhibition was 3.43%.

Q: Which Inhibition does the source give for CC(C)c1nnc2c(SCC(=O)Nc3ccc4c(c3)OCO4)nc3ccccc3n12 here?
A: Its Inhibition is -0.7%.

Q: How did the Inhibition turn out when CC(C)NC(=O)CSc1nnc2c(=O)n(Cc3ccc(F)cc3)ccn12 was run?
A: Its Inhibition is 2.95%.

Q: Which Inhibition does the source give for CCOc1ccc(NC(=O)Cn2nc3ccc(SCc4ccc(Cl)cc4)nn3c2=O)cc1 here?
A: Its Inhibition is 15.3%.

Q: How did the Inhibition turn out when COc1ccccc1NC(=O)Cn1nc2c(Sc3ccccc3)nccn2c1=O was run?
A: Its Inhibition is 1.31%.

Q: Which Inhibition does the source give for Cc1ccc(NC(=O)Cn2nc3ccc(SC(C)C)nn3c2=O)c(C)c1 here?
A: Its Inhibition is 2.8%.

Q: For CC(C)CCn1c(=O)c2ccc(C(=O)NC3CCCCC3)cc2n2c(=O)n(CC#N)nc12, which Inhibition is on record?
A: Its Inhibition is 4.75%.

Q: COc1ccccc1CNC(=O)CSc1nnc2c3cc(-c4ccc(C)cc4)nn3ccn12 was tested. Which Inhibition did it give?
A: The Inhibition was -1.83%.

Q: With CCN(C(=O)Cn1nc2nc(Nc3ccc(F)cc3)ccn2c1=O)c1ccccc1 as the compound, how does the Inhibition read?
A: The Inhibition was 1.18%.

Q: Which Inhibition does the source give for COc1cc(NC(=O)Cn2nc3ccc(-c4ccc(C)c(C)c4)nn3c2=O)cc(OC)c1 here?
A: Its Inhibition is 14.91%.

Q: Which Inhibition does the source give for CCOc1ccc(NC(=O)Cn2nc3c(N4CCCC4)nccn3c2=O)cc1 here?
A: Its Inhibition is 0.82%.

Q: Which Inhibition does the source give for COc1ccc(NC(=O)Cn2nc3ccc(SC(C)(C)C)nn3c2=O)cc1Cl here?
A: Its Inhibition is 3.69%.

Q: Cc1nnc2c(=O)n(CC(=O)Nc3cccc(F)c3)c3ccccc3n12 was tested. Which Inhibition did it give?
A: Its Inhibition is 1.2%.

Q: For N#CCn1nc2n(Cc3ccc(F)cc3)c(=O)c3ccccc3n2c1=O, which Inhibition is on record?
A: Its Inhibition is 3.09%.

Q: For O=C(CSc1nnc2c3cc(-c4ccc(F)cc4)nn3ccn12)NCCc1ccccc1, which Inhibition is on record?
A: Its Inhibition is 2.21%.

Q: With COc1ccc(C)cc1NC(=O)Cn1nc2c(N3CCSCC3)nc3ccccc3n2c1=O as the compound, how does the Inhibition read?
A: Its Inhibition is -2.66%.

Q: For COC(=O)c1ccc(Cn2nc3ccc(S(=O)(=O)N4CCCCCC4)cn3c2=O)o1, which Inhibition is on record?
A: Its Inhibition is -1.08%.

Q: O=S(=O)(c1ccc2nncn2c1)N(Cc1ccc(F)cc1)c1ccc(F)c(F)c1 was tested. Which Inhibition did it give?
A: Its Inhibition is 2.31%.

Q: Cc1ccc2c(c1)N(C(=O)Cn1nc3ccc(SC(C)(C)C)nn3c1=O)CCO2 was tested. Which Inhibition did it give?
A: The Inhibition was 9.3%.

Q: Cc1cc2nn(CC(=O)Nc3cc(F)ccc3F)c(=O)n2c(Nc2ccc(F)c(C)c2)n1 was tested. Which Inhibition did it give?
A: The Inhibition was 1.83%.

Q: How did the Inhibition turn out when CCOC(=O)c1ccc(NC(=O)Cn2nc3ccc(S(=O)(=O)C(C)(C)C)nn3c2=O)cc1 was run?
A: Its Inhibition is 15.58%.

Q: Which Inhibition does the source give for CCc1ccc(N(Cc2ccc(F)cc2)S(=O)(=O)c2cccn3c(CC)nnc23)cc1 here?
A: Its Inhibition is 33.96%.

Q: With CCCCOc1ccc(-c2cc3c4nnc(SCC(=O)Nc5ccccc5Cl)n4ccn3n2)cc1 as the compound, how does the Inhibition read?
A: Its Inhibition is 2.9%.

Q: For COC(=O)c1sccc1NC(=O)Cn1nc2c(Oc3ccccc3)nc3ccccc3n2c1=O, which Inhibition is on record?
A: Its Inhibition is 1.3%.
